In PubChem BioAssay AID1159580 (chemical genetic matrix, 2015):
Out of some 5,500 compounds screened, about 2,000 (36%) were called active. Roughly 18% stayed inconclusive and do not appear here. Some of the results follow. Values without a mark were called inactive. Cut-off read from the data, not from the text of the source: active = normalized growth mostly below about 0.91 (no sharp cut-off); inconclusive = no clear call, values can overlap the other calls; inactive = mostly above about 0.92.

Experiment: chemical genetic growth profiling, strain panel (AID 1159580);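 note: tested at 20 µM; growth read once vehicle control cultures reached saturation at 30 °C; 1 = growth at the plate median or of vehicle wells; lower values mean less growth of the strain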
Settings: growth OD
[1] = S. cerevisiae deletion strains, locus YDL101C, strain DUN1, active compounds read low
[2] = S. cerevisiae deletion strains, locus YHR030C, strain SLT2, active compounds read low
[3] = S. cerevisiae deletion strains, locus YAL013W, strain DEP1, active compounds read low
[4] = S. cerevisiae deletion strains, locus YBR229C, strain ROT2, active compounds read low
[5] = S. cerevisiae deletion strains, locus YDL134C, strain PPH21, active compounds read low
[6] = S. cerevisiae deletion strains, locus YDR150W, strain NUM1, active compounds read low
[7] = S. cerevisiae deletion strains, locus YEL061C, strain CIN8, active compounds read low
[8] = S. cerevisiae deletion strains, locus YGR078C, strain PAC10, active compounds read low
[9] = S. cerevisiae deletion strains, locus YHR087W, strain rtc3, active compounds read low
[10] = S. cerevisiae deletion strains, locus YJR043C, strain POL32, active compounds read low
[11] = S. cerevisiae deletion strains, locus YJR075W, strain HOC1, active compounds read low
[12] = S. cerevisiae deletion strains, locus YKL190W, strain CNB1, active compounds read low
[13] = S. cerevisiae deletion strains, locus YLR039C, strain RIC1, active compounds read low
[14] = S. cerevisiae deletion strains, locus YLR058C, strain SHM2 (second series), active compounds read low
[15] = S. cerevisiae deletion strains, locus YLR085C, strain ARP6, active compounds read low
[16] = S. cerevisiae deletion strains, locus YLR262C, strain YPT6, active compounds read low
[17] = S. cerevisiae deletion strains, locus YML094W, strain GIM5, active compounds read low
[18] = S. cerevisiae deletion strains, locus YMR219W, strain ESC1, active compounds read low
[19] = S. cerevisiae deletion strains, locus YMR263W, strain SAP30, active compounds read low
[20] = S. cerevisiae deletion strains, locus YNL153C, strain GIM3, active compounds read low
[21] = S. cerevisiae deletion strains, locus YNL298W, strain CLA4 (second series), active compounds read low
[22] = S. cerevisiae deletion strains, locus YNL322C, strain KRE1, active compounds read low
[23] = S. cerevisiae deletion strains, locus YNR030W, strain Alg12, active compounds read low
[24] = S. cerevisiae deletion strains, locus YPL055C, strain LGE1, active compounds read low
[25] = S. cerevisiae deletion strains, locus YPL241C, strain CIN2, active compounds read low
[26] = S. cerevisiae deletion strains, locus YPR135W, strain CTF4, active compounds read low
[27] = S. cerevisiae strains, strain wild type, active compounds read low

## Cc1c(S(=O)(=O)Nc2cccc([N+](=O)[O-])c2)sc2ccc(Cl)cc12
S. cerevisiae deletion strains, locus YAR019C, strain CDC15, active compounds read low
  normalized growth: 0.965
S. cerevisiae deletion strains, locus YBL105C, strain PKC1, active compounds read low
  normalized growth: 0.973
S. cerevisiae deletion strains, locus YBR135W, strain CKS1, active compounds read low
  normalized growth: 0.968
S. cerevisiae deletion strains, locus YBR136W, strain MEC1, active compounds read low
  normalized growth: 0.973
S. cerevisiae deletion strains, locus YBR160W, strain CDC28, active compounds read low
  normalized growth: 0.967
S. cerevisiae deletion strains, locus YDL017W, strain CDC7, active compounds read low
  normalized growth: 0.972
S. cerevisiae deletion strains, locus YDL028C, strain MPS1, active compounds read low
  normalized growth: 0.979
[1]
  normalized growth: 0.963
S. cerevisiae deletion strains, locus YDL108W, strain KIN28, active compounds read low
  normalized growth: 0.981
S. cerevisiae deletion strains, locus YDL132W, strain cdc53, active compounds read low
  normalized growth: 0.955
S. cerevisiae deletion strains, locus YDL214C, strain PRR2, active compounds read low
  normalized growth: 0.991
S. cerevisiae deletion strains, locus YDR052C, strain DBF4, active compounds read low
  normalized growth: 0.958
S. cerevisiae deletion strains, locus YDR054C, strain cdc34, active compounds read low
  normalized growth: 0.969
S. cerevisiae deletion strains, locus YDR226W, strain ADK1, active compounds read low
  normalized growth: 0.966
S. cerevisiae deletion strains, locus YDR477W, strain SNF1, active compounds read low
  normalized growth: 0.979
S. cerevisiae deletion strains, locus YER123W, strain YCK3, active compounds read low
  normalized growth: 1.01
S. cerevisiae deletion strains, locus YER133W, strain GLC7, active compounds read low
  normalized growth: 0.982
S. cerevisiae deletion strains, locus YFL009W, strain cdc4, active compounds read low
  normalized growth: 0.97
S. cerevisiae deletion strains, locus YFL029C, strain CAK1, active compounds read low
  normalized growth: 0.97
S. cerevisiae deletion strains, locus YFR003C, strain YPI1, active compounds read low
  normalized growth: 0.98
S. cerevisiae deletion strains, locus YFR019W, strain FAB1, active compounds read low
  normalized growth: 0.975
S. cerevisiae deletion strains, locus YFR028C, strain CDC14, active compounds read low
  normalized growth: 0.973
S. cerevisiae deletion strains, locus YGR040W, strain KSS1, active compounds read low
  normalized growth: 0.96
S. cerevisiae deletion strains, locus YGR052W, strain FMP48, active compounds read low
  normalized growth: 1.09
S. cerevisiae deletion strains, locus YGR092W, strain DBF2, active compounds read low
  normalized growth: 0.932
[2]
  normalized growth: 0.752 (active)
S. cerevisiae deletion strains, locus YHR079C, strain IRE1, active compounds read low
  normalized growth: 0.913
S. cerevisiae deletion strains, locus YHR082C, strain KSP1, active compounds read low
  normalized growth: 1.01
S. cerevisiae deletion strains, locus YHR205W, strain SCH9, active compounds read low
  normalized growth: 0.986
S. cerevisiae deletion strains, locus YIL147C, strain SLN1, active compounds read low
  normalized growth: 0.976
S. cerevisiae deletion strains, locus YJL095W, strain BCK1, active compounds read low
  normalized growth: 0.979
S. cerevisiae deletion strains, locus YJL128C, strain PBS2, active compounds read low
  normalized growth: 0.963
S. cerevisiae deletion strains, locus YJL157C, strain FAR1, active compounds read low
  normalized growth: 1.01
S. cerevisiae deletion strains, locus YJR016C, strain ILV3, active compounds read low
  normalized growth: 0.969
S. cerevisiae deletion strains, locus YJR066W, strain TOR1 (second series), active compounds read low
  normalized growth: 0.999
S. cerevisiae deletion strains, locus YJR066W, strain TOR1, active compounds read low
  normalized growth: 1.03
S. cerevisiae deletion strains, locus YKL048C, strain ELM1, active compounds read low
  normalized growth: 0.967
S. cerevisiae deletion strains, locus YKL067W, strain YNK1, active compounds read low
  normalized growth: 0.99
S. cerevisiae deletion strains, locus YKL101W, strain HSL1, active compounds read low
  normalized growth: 0.981
S. cerevisiae deletion strains, locus YKL193C, strain SDS22, active compounds read low
  normalized growth: 0.971
S. cerevisiae deletion strains, locus YKL203C, strain TOR2, active compounds read low
  normalized growth: 1
S. cerevisiae deletion strains, locus YLR113W, strain HOG1, active compounds read low
  normalized growth: 0.878
S. cerevisiae deletion strains, locus YLR133W, strain CKI1, active compounds read low
  normalized growth: 0.989
S. cerevisiae deletion strains, locus YLR403W, strain SFP1, active compounds read low
  normalized growth: 0.954
S. cerevisiae deletion strains, locus YML070W, strain DAK1, active compounds read low
  normalized growth: 0.974
S. cerevisiae deletion strains, locus YMR001C, strain CDC5, active compounds read low
  normalized growth: 0.974
S. cerevisiae deletion strains, locus YMR205C, strain PFK2 (second series), active compounds read low
  normalized growth: 0.992
S. cerevisiae deletion strains, locus YMR277W, strain FCP1, active compounds read low
  normalized growth: 0.989
S. cerevisiae deletion strains, locus YNL006W, strain LST8, active compounds read low
  normalized growth: 0.966
S. cerevisiae deletion strains, locus YNL020C, strain ARK1, active compounds read low
  normalized growth: 0.972
S. cerevisiae deletion strains, locus YNL161W, strain CBK1, active compounds read low
  normalized growth: 0.971
S. cerevisiae deletion strains, locus YNL183C, strain NPR1, active compounds read low
  normalized growth: 0.926
S. cerevisiae deletion strains, locus YNL207W, strain RIO2, active compounds read low
  normalized growth: 0.983
S. cerevisiae deletion strains, locus YNL222W, strain SSU72, active compounds read low
  normalized growth: 0.966
S. cerevisiae deletion strains, locus YNL307C, strain MCK1 (second series), active compounds read low
  normalized growth: 0.988
S. cerevisiae deletion strains, locus YOL078W, strain AVO1, active compounds read low
  normalized growth: 0.975
S. cerevisiae deletion strains, locus YOL136C, strain PFK27, active compounds read low
  normalized growth: 0.968
S. cerevisiae deletion strains, locus YOR061W, strain CKA2, active compounds read low
  normalized growth: 0.966
S. cerevisiae deletion strains, locus YOR119C, strain RIO1, active compounds read low
  normalized growth: 1.08
S. cerevisiae deletion strains, locus YOR231W, strain MKK1, active compounds read low
  normalized growth: 0.955
S. cerevisiae deletion strains, locus YOR329C, strain SCD5, active compounds read low
  normalized growth: 0.971
S. cerevisiae deletion strains, locus YPL031C, strain PHO85, active compounds read low
  normalized growth: 0.985
S. cerevisiae deletion strains, locus YPL153C, strain RAD53, active compounds read low
  normalized growth: 0.962
S. cerevisiae deletion strains, locus YPL204W, strain HRR25, active compounds read low
  normalized growth: 0.964
S. cerevisiae deletion strains, locus YPL209C, strain IPL1, active compounds read low
  normalized growth: 0.973
S. cerevisiae deletion strains, locus YPL256C, strain CLN2, active compounds read low
  normalized growth: 0.926
S. cerevisiae deletion strains, locus YPR025C, strain CCL1, active compounds read low
  normalized growth: 0.97
S. cerevisiae deletion strains, locus YPR106W, strain ISR1, active compounds read low
  normalized growth: 0.971
S. cerevisiae deletion strains, locus YPR111W, strain DBF20, active compounds read low
  normalized growth: 0.965
S. cerevisiae deletion strains, strain NNK1, active compounds read low
  normalized growth: 0.951
S. cerevisiae deletion strains, strain TSCII, active compounds read low
  normalized growth: 0.964

## Cc1nn(-c2ccccc2)nc1-c1nnc(-c2ccc(Cl)cc2)o1
[3]
  normalized growth: 1.02
[4]
  normalized growth: 1.01
S. cerevisiae deletion strains, locus YCL061C, strain MRC1, active compounds read low
  normalized growth: 0.986
[1]
  normalized growth: 0.995
[5]
  normalized growth: 1
[6]
  normalized growth: 1
[7]
  normalized growth: 1.01
[8]
  normalized growth: 0.993
S. cerevisiae deletion strains, locus YGR229C, strain SMI1, active compounds read low
  normalized growth: 1.01
[2]
  normalized growth: 1.03
[9]
  normalized growth: 1.04
[10]
  normalized growth: 1.02
[11]
  normalized growth: 1
[12]
  normalized growth: 1.01
[13]
  normalized growth: 1.04
[14]
  normalized growth: 1.02
[15]
  normalized growth: 1.03
[16]
  normalized growth: 1.03
[17]
  normalized growth: 1.04
[18]
  normalized growth: 0.998
[19]
  normalized growth: 1.05
S. cerevisiae deletion strains, locus YMR307W, strain GAS1, active compounds read low
  normalized growth: 1.07
[20]
  normalized growth: 1
[21]
  normalized growth: 1.01
[22]
  normalized growth: 0.988
[23]
  normalized growth: 1.03
[24]
  normalized growth: 1.01
[25]
  normalized growth: 1
[26]
  normalized growth: 0.98
[27]
  normalized growth: 1.01

## FC(F)(F)Oc1ccccc1-c1nnc(-c2ccc(Cl)cc2)o1
[3]
  normalized growth: 0.946
[4]
  normalized growth: 0.968
[1]
  normalized growth: 0.971
[5]
  normalized growth: 0.963
[6]
  normalized growth: 0.912
[7]
  normalized growth: 0.931
[8]
  normalized growth: 0.934
[2]
  normalized growth: 0.442 (active)
[9]
  normalized growth: 0.924
S. cerevisiae deletion strains, locus YJL187C, strain SWE1, active compounds read low
  normalized growth: 0.957
[10]
  normalized growth: 0.975
[11]
  normalized growth: 0.87 (active)
[12]
  normalized growth: 0.9 (active)
[13]
  normalized growth: 0.874
[14]
  normalized growth: 0.95
[15]
  normalized growth: 0.68 (active)
[16]
  normalized growth: 0.963
[17]
  normalized growth: 0.878
[18]
  normalized growth: 0.966
[19]
  normalized growth: 0.948
[20]
  normalized growth: 0.976
[21]
  normalized growth: 0.872
[22]
  normalized growth: 0.944
[23]
  normalized growth: 0.837 (active)
S. cerevisiae deletion strains, locus YOL006C, strain TOP1, active compounds read low
  normalized growth: 0.767
[24]
  normalized growth: 0.851
[25]
  normalized growth: 0.852 (active)
[26]
  normalized growth: 0.73
[27]
  normalized growth: 0.94
